Measurements published in PubChem BioAssay AID900 (National Center for Advancing Translational Sciences (NCATS), 2007).
Hit rate of the full screen: of about 75,000 compounds, about 20 (0.03%) were called active. Inconclusive results (about 1%) are left out. These entries were drawn from the full list. Values without a mark were called inactive. The call rests on the fitted dose curve; in most records, active means well fitted inhibition curve with a large enough effect; inconclusive means small, poorly fitted or top-dose-only effect; inactive means flat fitted curve, though single readings scatter.

Target: Caspase-1 (Homo sapiens) (UniProt P29466)
Assay: qHTS Assay for Allosteric/Competitive Inhibitors of Caspase-1
Details: Caspase-1 enzyme, Ac-WEHD-AFC fluorogenic rate; series mostly up to 57.5 µM; activity change, negative = inhibition: at the top concentration
Excerpt: NIH Molecular Libraries Screening Centers Network [MLSCN]
NIH Chemical Genomics Center [NCGC]
PI Name: Dr. James Wells,
Dr. Enrique Perez-Paya, Dr.Janice Williams, Dr. Dennis Wolan, a person
The caspases (Cysteine Aspartyl Protease) comprise a related family of 14 dimeric proteases that are critical mediators of apoptosis (programmed cell death) and inflammation. The caspases represent an important class of drug targets for stroke, ischemia, cancer and inflammatory diseases. […] One goal of this project was to identify compounds that act as allosteric inhibitors via stabilizing the procaspase form of the enzyme. Previous work in Well's laboratory has shown that such allosteric inhibitors can be identified and these act by binding at the dimer interface of enzyme (Hardy, Lam et al., 2004).
The biochemical assay was configured using purified caspase 1 at a high enzyme concentration to promote formation of the homodimers and thus facilitate the identification of allosteric inhibitors. The overall goal was to identify reversible inhibitors with better drug-like properties than the currently available set of aspartyl-containing peptidomimetics that covalently bind the active site. Caspase 1 was assayed using the profluorescent substrate Ac-WEHD-AFC. After initiation of the assay with substrate the plates were rapidly read using an automated robotic system (Kalypsys, Inc.) to maintain consistent timing. A kinetic mode of detection was used where the initial rate was collected (estimated final product formation was ~10%). Compounds were screened as a concentration-titration series that ranged from 57 uM to 0.7 nM. Below is the protocol used for caspase 1.
NCGC Assay Protocol Summary:
Caspase 1 was prepared in buffer (50 mM HEPES pH 7.5, 50 mM KCl, 200 mM NaCl, 10 mM DTT, 0.1% CHAPS) at a concentration of 66.6 nM and 3 uL was dispensed to all wells using black solid Kalypsys 1536-well plates. 20 nL of DMSO containing compounds was added using a pin-tool (Kalypsys Inc.) to columns 5-48. Then 20 nL of DMSO solution from a control plate was added to columns 1-4. Controls were: Column 1, 16 point titration with each concentration in duplicate (1:1 dilutions in DMSO; final starting concentration was 57 uM) of the caspase 1 inhibitor Ac-WEHD-CHO (Alexis Biochemicals); Column 2, a 16 point titration with each concentration in duplicate of the free AFC fluorophore prepared in DMSO (Alexis Biochemicals), final starting was 40 uM; Column 3 neutral (DMSO only) control; Column 4: DMSO alone, to serve as a negative control (no substrate was added). Then 1 uL of 20 uM the substrate Ac-WEHD-AFC (Alexis Biochemicals) prepared in the same buffer was dispensed to all wells except columns 2 and 4 and the plates were immediately transferred (< 1 min) to the Viewlux. The plates were then exposed using 405 nm excitation/520 nm emission filters for 4 sec and read at 20 sec intervals for 3 min. Final enzyme concentration was 50 nM and the final substrate concentration was 5 uM.
Concentration-response curves were fitted to the data calculated from slope of the linear regression of fluorescent intensity versus time (the rate). The concentration-effect curves were then classified based on curve quality (r2), response magnitude and degree of measured activity. […] Inconclusive compounds had appreciable concentration-dependent effects on both the measured rate and the interpolated basal fluorescence intensity at the start of the reaction but where the basal fluorescent intensity was marginal (e.g. < 10-fold). Inconclusive compounds also encompass highly fluorescent compounds (>100-fold increases in fluorescent intensities values relative to controls) where artificial concentration-dependent decreases in the rate occurred at high compound concentrations due to fluorescent interferences.
Keywords: Caspase 1, proteases, profluorescent, MLSMR, MLSCN, NIH Roadmap, qHTS, NCGC

| Structure (SMILES) | activity change, negative = inhibition |
| --- | --- |
| CC1(C)SC2C(NC(=O)COc3ccccc3)C(=O)N2C1C(=O)O (configuration not stated) | 1.65% |
| O=c1ccc2cc(S(=O)(=O)N3CCN(c4ccccc4)CC3)ccc2o1 | 0.0604% |
| CCOC(=O)[C@]1(C(/C=C/c2ccco2)NC(=O)OC)CCCC1=O (some centres not stated) | -4.71% [at 11.5 µM] |
| Cc1cnc(CNc2nc(-c3cccnc3)nc3ccccc23)cn1 | -2.26% |
| O=C(COc1ccccc1)NCCc1nc2ccccc2[nH]1 | 0.143% |
| COc1ccc(CNc2ncncc2-c2ccccc2OC)c(OC)c1 | -0.391% |
| CCC[C@@H]1C[C@@]1(CCC)C(NC(=O)c1ccc(-c2ccccc2)cc1)c1cccc(Cl)c1 (some centres not stated) | -0.862% |
| Cc1cccc(-c2cc(=O)c3cc(C)ccc3o2)c1 | -3.23% |
| COc1ccc(/C=C/NC(=O)c2ccc(OC)cc2)cc1 | -1.51% [at 11.5 µM] |
| O=C(CN1CCOCC1)Nc1cc(Cl)ccc1Cl | 1.19% |
| COC(=O)NC(c1ccccc1)[C@]1(C(C)=O)CCCC1=O (some centres not stated) | 0.536% [at 11.5 µM] |
| Cc1c2c(nc3ccccc13)-c1cccc(=O)n1C2 | -3.06% |
| COc1ccc(C2CC(=O)c3c(O)cc(OC4OC(COC5OC(C)C(O)C(O)C5O)C(O)C(O)C4O)cc3O2)cc1O (configuration not stated) | -1% |
| CC(=O)/C(=N\N=C(N)N)c1ccccc1 | -1.52% [at 11.5 µM] |
| C[C@]12C=CC(=O)C=C1CC[C@@H]1[C@@H]2C(=O)C[C@@]2(C)[C@H]1CC[C@]2(O)C(=O)CO | -1.44% |
| CC1=C(/C=C/C(C)=C/C=C/C(C)=C/C=C/C=C(C)/C=C/C=C(C)/C=C/C2=C(C)CCCC2(C)C)C(C)(C)CCC1 | 3.19% |
| O=C1[C@H]2[C@H]3[C@H](O)[C@H](O)C/C(=N/OCc4ccccc4)[C@H]3CC[C@@H]2C(=O)N1Cc1ccccc1 | -0.986% [at 11.5 µM] |
| COC(=O)[C@@H]1C[C@@]2(O)[C@H](O)[C@H](O)[C@H](O)C[C@H]2N1Cc1ccc(C(C)(C)C)cc1 | 0.555% |
| CC1(C)C(=O)C2(CCCCC2)C(=O)OC1c1cccs1 (configuration not stated) | -5.44% |
| CCOc1ccccc1C1NC(=O)NC(C)=C1C(=O)OCc1ccco1 (configuration not stated) | -1.34% |
| CN(C)c1cc2c(Nc3ccc4c(cnn4Cc4ccccc4)c3)ncnc2cn1 | 1.68% |
| O=C(NCCN=C1NS(=O)(=O)c2ccccc21)c1ccc(S(=O)(=O)N2CCOCC2)cc1 | -1.5% |
| CC1CCCCN1CCCNC(=O)c1ccc(-n2c(=O)c(=O)[nH]c3ccccc32)cc1 (configuration not stated) | -1.66% |
| Nc1ncnc2c1ncn2C1CC(O)C(CO)O1 (configuration not stated) | inactive |

| Structure (SMILES) | activity change, negative = inhibition |
| --- | --- |
| Cc1nnc(N(Cc2ccco2)C(=O)c2ccno2)s1 | -3.12% |
| Cc1cc(Cl)ccc1N1C(=O)CC(SCCC(=O)O)C1=O (configuration not stated) | -0.329% |
| Cc1cc(C(=O)N2CCN(c3ccccn3)CC2)c(C)o1 | -1.81% |
| CC(=O)OC1CCC2(O)CC1(C)CCC1C2CC1(C)C (configuration not stated) | 1.71% |
| O=S(=O)(c1ccccc1)N1CCC2(CC1)CN(Cc1nccs1)C2 | 0.431% |
| COc1ccc2c3c1OC1CC(O)C=C[C@@]31CCN(C)C2 (some centres not stated) | 2.42% |
| COc1c2c(cc3occ(-c4ccc5c(c4)OCO5)c(=O)c13)OC(C)(C)C=C2 | -5.85% |
| Cc1cc(C(=O)COC(=O)c2cccs2)c(C)n1-c1c(C)n(C)n(-c2ccccc2)c1=O | 1.16% |
| CC(C)CO | -2.94% |
| CC1(C)OC2CC(=O)OC[C@@]23C1CC(=O)[C@]1(C)C3CC[C@@]2(C)C(c3ccoc3)OC(=O)C3O[C@@]321 (some centres not stated) | -1.49% |
| O=C(NCCSc1ccccc1)c1ccco1 | 0.764% |
| CN1CC(=O)N=C1N | -2.03% |
| COc1cc(OC)c2c(c1Cl)OC1(C2=O)C(O)=CC(=O)CC1C (configuration not stated) | 0.226% |
| O=C1OC(C(O)CO)C(O)=C1O (configuration not stated) | 0.0953% |
| COC(=O)[C@@]1(Cc2ccccc2)[C@H]2c3cc(C(=O)N(C)C)n(CCSCCO)c3C[C@H]2CN1C(=O)c1ccccc1 | 2.77% |
| C=C1C(=O)C23C(O)C1CCC2[C@]12COC3(O)C(O)C1C(C)(C)CC[C@H]2O (some centres not stated) | 0.517% |
| Oc1ccc2ccccc2c1C=NCc1c(O)ccc2ccccc12 | -2.14% [at 11.5 µM] |
| Cc1cn(COC/C=C/c2ccccc2)c(=O)[nH]c1=O | 1.02% |
| CC(C)=CCC/C(C)=C/CC/C(C)=C/CC/C(C)=C/CO | 2.21% |
| CCc1c(C)c2c(C)[nH]nc2oc1=O | -0.196% |
| CCCC[C@@H]1C[C@H]1C(NC(=O)c1ccc(-c2ccccc2)cc1)c1ccc(-c2ccccc2)cc1 (some centres not stated) | -1.23% |
| Cc1c(C(=O)OCc2cc(=O)n3cc(Br)ccc3n2)oc2ccccc12 | -0.19% |
| FC(F)(F)c1ccc(CN2C[C@@H]3C(c4ccccc4)C4(c5ccccc5)CC3(C4)[C@H]2c2ccccc2)cc1 (some centres not stated) | 3.32% |
